# Test results reported in PubChem BioAssay (EPA / NIEHS).
# Records with an inconclusive call do not appear. Calls of active or inactive are those of the source. Rule for the calls: active = hit-call score of the fitted dose curve at least 0.9, where 1 is the maximum; inconclusive = response in the unintended direction; inactive = score below 0.9.
# What was measured:
# [1] = ACEA_AR_agonist_AUC_viability: ACEA Biosciences xCELLigence Real-Time Cell Analysis on Androgen Receptor Agonism for Viability (AID 2283775);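 for AC50: viability read 80 hours after compound addition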
# Procedure, shortened: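 Viability endpoint from xCELLigence impedance in 22Rv1 prostate cells at 80 h. Eight-point series, 100 uM maximum final.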
# [2] = ACEA_AR_antagonist_AUC_viability: ACEA Biosciences xCELLigence Real-Time Cell Analysis on Androgen Receptor Antagonism for Viability (AID 2283776);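 note: area under impedance growth curve at 80 h after dosing as viability; hits lower the growth signal relative to DMSO meaning cytotoxicity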
# Procedure, shortened: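 22Rv1 human prostate cancer cells were seeded on electrode plates, monitored overnight, then exposed to eight 1:4 dilutions from 100 uM final. Impedance-based growth kinetics at 80 h gave an AUC viability endpoint normalized to DMSO.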
# [3] = ACEA_ER_AUC_viability: ACEA Biosciences xCELLigence Real-Time Cell Analysis on Estrogen Receptor Agonism for Viability (AID 2283782);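 note: hit means loss of impedance signal meaning reduced cell growth or viability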
# Procedure, shortened: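 Continuous-exposure impedance cell analysis uses T-47D cells in charcoal-stripped serum, eight 1:4 dilutions topping at 100 uM final, biological duplicate. Area under the growth curve at 80 h is fitted against DMSO baseline.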
# AR (gene 367) [4] = target: AR (gene 367) (UniProt P10275); assay: ACEA_AR_antagonist_80hr: ACEA Biosciences xCELLigence Real-Time Cell Analysis on Androgen Receptor Antagonism for Proliferation (AID 2283787);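 note: hits lower the impedance growth signal relative to DMSO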
# Chain of AR (gene 367) (P10275 whole entry, looked up): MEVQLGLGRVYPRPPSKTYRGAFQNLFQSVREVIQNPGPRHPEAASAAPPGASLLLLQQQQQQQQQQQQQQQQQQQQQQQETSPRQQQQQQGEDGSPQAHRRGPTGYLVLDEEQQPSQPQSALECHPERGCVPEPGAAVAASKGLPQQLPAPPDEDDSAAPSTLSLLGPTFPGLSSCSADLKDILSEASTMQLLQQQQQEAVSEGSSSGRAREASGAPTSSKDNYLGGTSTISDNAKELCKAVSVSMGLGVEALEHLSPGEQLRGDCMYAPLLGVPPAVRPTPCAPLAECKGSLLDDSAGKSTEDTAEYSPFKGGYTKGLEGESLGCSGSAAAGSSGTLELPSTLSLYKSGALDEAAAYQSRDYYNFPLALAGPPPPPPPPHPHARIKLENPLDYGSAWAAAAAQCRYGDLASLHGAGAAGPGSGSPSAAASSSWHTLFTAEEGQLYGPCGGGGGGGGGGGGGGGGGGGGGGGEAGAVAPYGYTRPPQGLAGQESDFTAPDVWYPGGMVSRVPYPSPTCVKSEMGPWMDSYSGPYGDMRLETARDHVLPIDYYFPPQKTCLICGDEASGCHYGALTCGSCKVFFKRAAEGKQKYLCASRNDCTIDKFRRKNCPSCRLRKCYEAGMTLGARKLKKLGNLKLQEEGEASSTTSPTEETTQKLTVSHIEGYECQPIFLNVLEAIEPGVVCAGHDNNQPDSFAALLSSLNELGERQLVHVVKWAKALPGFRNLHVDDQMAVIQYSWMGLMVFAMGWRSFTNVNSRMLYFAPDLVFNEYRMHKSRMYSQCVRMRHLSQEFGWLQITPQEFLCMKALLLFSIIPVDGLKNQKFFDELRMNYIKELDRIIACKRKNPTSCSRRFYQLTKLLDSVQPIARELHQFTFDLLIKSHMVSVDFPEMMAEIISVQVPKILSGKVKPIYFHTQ
# Procedure, shortened: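 Using 22Rv1 cells held in assay medium, we dosed compounds (100 uM maximum final, 1:4 serial, eight points, 0.5% DMSO at top) and recorded cell-electrode impedance; the 80 hr timepoint was analyzed against DMSO.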
# AR (gene 367) [5] = target: AR (gene 367) (UniProt P10275); assay: ACEA_AR_agonist_80hr: ACEA Biosciences xCELLigence Real-Time Cell Analysis on Androgen Receptor Agonism for Proliferation (AID 2283783);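 note: hits increase impedance growth signal above DMSO baseline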
# Procedure, shortened: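 Real-time cell-growth kinetics were recorded by electrode impedance in 22Rv1 cells exposed to test chemicals up to 100 uM final; the 80 h timepoint served as the readout, fitted upward relative to DMSO controls, in biological duplicate.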
structure (smiles),measurement,setting,value
CC(=O)O[C@@H]1CC2CCC1(C)C2(C)C (stereo partly drawn),outcome,[1],inactive
same,outcome,[2],inactive
same,outcome,[3],inactive
same,outcome,AR (gene 367) [4],inactive
CCCCC(CC)COC(C)=O (stereo not drawn),outcome,[2],inactive
CC(C)CCCCCCc1ccc(OCCOCCO)cc1,outcome,[1],inactive
same,outcome,[2],inactive
same,outcome,[3],inactive
same,outcome,AR (gene 367) [5],inactive
same,outcome,AR (gene 367) [4],inactive
CC1CCC(C(C)C)C(O)C1 (stereo not drawn),outcome,[1],inactive
same,outcome,[2],inactive
same,outcome,[3],inactive
same,outcome,AR (gene 367) [5],inactive
same,outcome,AR (gene 367) [4],inactive
CCCCC1CCC(O)CC1 (stereo not drawn),outcome,[1],inactive
same,outcome,[2],inactive
same,outcome,[3],inactive
same,outcome,AR (gene 367) [4],inactive
CCCCCCC(CO)CCCC (stereo not drawn),outcome,[1],inactive
same,outcome,[2],inactive
same,AC50,[3],76900 nM (active)
CCCCCCC(=O)c1ccccc1,outcome,[1],inactive
same,outcome,[3],inactive
OC[C@H]1O[C@@H]2O[C@H]3[C@H](O)[C@@H](O)[C@@H](O[C@H]4[C@H](O)[C@@H](O)[C@@H](O[C@H]5[C@H](O)[C@@H](O)[C@@H](O[C@H]6[C@H](O)[C@@H](O)[C@@H](O[C@H]7[C@H](O)[C@@H](O)[C@@H](O[C@H]8[C@H](O)[C@@H](O)[C@@H](O[C@H]9[C@H](O)[C@@H](O)[C@@H](O[C@H]1[C@H](O)[C@H]2O)O[C@@H]9CO)O[C@@H]8CO)O[C@@H]7CO)O[C@@H]6CO)O[C@@H]5CO)O[C@@H]4CO)O[C@@H]3CO,outcome,[1],inactive
same,outcome,[2],inactive
same,outcome,[3],inactive
C=Cc1ccc(C)cc1,outcome,[1],inactive
same,outcome,[3],inactive
O=C1NC2NC(=O)NC2N1 (stereo not drawn),outcome,[1],inactive
same,outcome,[2],inactive
same,outcome,[3],inactive
COCCOCCOCCO,outcome,[1],inactive
same,outcome,[3],inactive
C[C@H]1O[C@@H](O[C@H]2[C@@H](O)C[C@H](O[C@H]3[C@@H](O)C[C@H](O[C@H]4CC[C@@]5(C)[C@H](CC[C@@H]6[C@@H]5C[C@@H](O)[C@]5(C)[C@@H](C7=CC(=O)OC7)CC[C@]65O)C4)O[C@@H]3C)O[C@@H]2C)C[C@H](O)[C@@H]1O,AC50,[1],9.28 nM (active)
same,AC50,[2],14.8 nM (active)
same,AC50,[3],80.3 nM (active)
same,outcome,AR (gene 367) [5],inactive
same,AC50,AR (gene 367) [4],9.28 nM (active)
C=C1C[C@]23C[C@@]1(O)CC[C@H]2[C@@]12C=C[C@H](O)[C@@](C)(C(=O)O1)[C@H]2[C@@H]3C(=O)O,outcome,[2],inactive
same,outcome,[3],inactive
Cc1ncc[nH]1,outcome,[3],inactive
CCCCCCCC(=O)OCC(O)CO (stereo not drawn),outcome,[1],inactive
same,outcome,[2],inactive
same,outcome,[3],inactive
C=CCCCCCCCCCC,outcome,[3],inactive
COC(C)(C)CCCC(C)CC=O (stereo not drawn),AC50,[3],50000 nM (active)
O=C(CC(=O)c1ccccc1)c1ccccc1,outcome,[2],inactive
CCCCCCCCSCCO,outcome,[1],inactive
same,outcome,[2],inactive
same,AC50,[3],70500 nM (active)
same,outcome,AR (gene 367) [5],inactive
same,outcome,AR (gene 367) [4],inactive
CCCCCCCC/C=C\CCCCCCCC(=O)OCC,outcome,[1],inactive
same,outcome,[2],inactive
same,outcome,[3],inactive
ON=C1CCCCC1,outcome,[2],inactive
same,outcome,[3],inactive
